# Source: the supplement of paper PMC8728848
# This excerpt belongs to a sample that is enriched for the strongest signals.
# B1: rCnSL-proA (Clitocybe nebularis) (protein)
# chain: AAFFSLVVLLALLPFGIHASALPSTELTPRVNPNLPGPNDVFVGFRGTNNIVGAIYEKDGIKDTPLNNGADAEMGPGSYITDGLFTARIFASGSAGNNPGTTATVCKIYASGVQWRGAPKGYIPVAYFGNGPTAEQRRQTYLRTLGLPGTAIRFGNLNTNPGQGPTAPRQMVVPPGPLRSLLKASCFPAADTRLPQTLHYFEKRVDWNIITAADSQTWGH
# Tests used:
# Assay in all cases: glycan array binding signal (z-score within array); higher = stronger binding
# Conditions in all cases: glycan notation: IUPAC condensed, linker removed
# Fuc(a1-2)Gal(b1-3)GalNAc = biological target: Fuc(a1-2)Gal(b1-3)GalNAc
# In short: (§1)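 From the Consortium for Functional Glycomics database, 3228 arrays were curated, keeping only those whose protein sequence was available. Binding is given as a within-array Z-score averaged across arrays sharing a protein sequence and across linkers. Negative Z-scores can be read as non-binding.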
# Fuc(a1-2)Gal(b1-3)GlcNAc = biological target: Fuc(a1-2)Gal(b1-3)GlcNAc
# In short: as §1
# [1] = biological target: Fuc(a1-2)Gal(b1-3)[Fuc(a1-4)]GlcNAc(b1-2)Man(a1-3)[Fuc(a1-2)Gal(b1-3)[Fuc(a1-4)]GlcNAc(b1-2)Man(a1-3)]Man(b1-4)GlcNAc(b1-4)GlcNAc
# In short: as §1
# [2] = biological target: Fuc(a1-2)Gal(b1-3)[Fuc(a1-4)]GlcNAc(b1-3)[Fuc(a1-3)[Gal(b1-4)]GlcNAc(b1-6)]Gal(b1-4)Glc
# In short: as §1
# Fuc(a1-2)Gal(b1-4)Glc = biological target: Fuc(a1-2)Gal(b1-4)Glc
# In short: as §1
# [3] = biological target: Fuc(a1-2)Gal(b1-4)[Fuc(a1-3)]GlcNAc(b1-3)[Neu5Ac(a2-6)Gal(b1-4)GlcNAc(b1-6)]Gal(b1-4)Glc
# In short: as §1
# [4] = biological target: Fuc(a1-2)Gal6S(b1-4)Glc6S
# In short: as §1
# [5] = biological target: Fuc(a1-2)[Gal(a1-3)]Gal(b1-3)GalNAc(b1-3)Gal(a1-4)Gal(b1-4)Glc
# In short: as §1
# [6] = biological target: Fuc(a1-2)[Gal(a1-4)]Gal(b1-4)GlcNAc
# In short: as §1
# [7] = biological target: Fuc(a1-2)[GalNAc(a1-3)]Gal(b1-3)GlcNAc
# In short: as §1
# [8] = biological target: Fuc(a1-2)[GalNAc(a1-3)]Gal(b1-4)GlcNAc
# In short: as §1
# [9] = biological target: Fuc(a1-2)[GalNAc(a1-3)]Gal(b1-4)GlcNAc(b1-2)Man
# In short: as §1
# [10] = biological target: Fuc(a1-3)[Gal(b1-4)]GlcNAc(b1-6)GalNAc
# In short: as §1
# [11] = biological target: Fuc(a1-3)[Gal(b1-4)]GlcNAc6S
# In short: as §1
# [12] = biological target: Gal(a1-3)Gal(b1-4)GlcNAc(b1-3)GalNAc
# In short: as §1
# [13] = biological target: Gal(a1-3)Gal(b1-4)[Fuc(a1-3)]GlcNAc(b1-2)Man(a1-3)[Gal(a1-3)Gal(b1-4)[Fuc(a1-3)]GlcNAc(b1-2)Man(a1-6)]Man(b1-4)GlcNAc(b1-4)GlcNAc
# In short: as §1
# Gal(a1-4)Gal(b1-4)Glc = biological target: Gal(a1-4)Gal(b1-4)Glc
# In short: as §1
# [14] = biological target: Gal(b1-3)GlcNAc(b1-3)Gal(b1-4)Glc
# In short: as §1
# [15] = biological target: Gal(b1-3)GlcNAc(b1-3)Gal(b1-4)[Fuc(a1-3)]GlcNAc(b1-6)[Gal(b1-3)GlcNAc(b1-3)]Gal(b1-4)Glc
# In short: as §1
# [16] = biological target: Gal(b1-3)[Neu5Ac(a2-6)]GlcNAc(b1-4)Gal(b1-4)Glc
# In short: as §1
# [17] = biological target: Gal(b1-4)GlcNAc(a1-6)Gal(b1-4)GlcNAc
# In short: as §1
# [18] = biological target: Gal(b1-4)GlcNAc(b1-2)[Gal(b1-4)GlcNAc(b1-4)]Man(a1-3)[Gal(b1-4)GlcNAc(b1-2)Man(a1-6)]Man(b1-4)GlcNAc(b1-4)GlcNAc
# In short: as §1
# [19] = biological target: Gal(b1-4)GlcNAc(b1-3)Gal(b1-4)GlcNAc(b1-2)Man(a1-3)[Gal(b1-4)GlcNAc(b1-3)Gal(b1-4)GlcNAc(b1-2)Man(a1-6)]Man(b1-4)GlcNAc(b1-4)GlcNAc
# In short: as §1
# [20] = biological target: Gal(b1-4)GlcNAc(b1-3)Gal(b1-4)GlcNAc(b1-3)Gal(b1-4)GlcNAc(b1-2)Man(a1-3)[Gal(b1-4)GlcNAc(b1-3)Gal(b1-4)GlcNAc(b1-3)Gal(b1-4)GlcNAc(b1-2)Man(a1-6)]Man(b1-4)GlcNAc(b1-4)GlcNAc
# In short: as §1
# [21] = biological target: Gal(b1-4)GlcNAc(b1-3)Gal(b1-4)GlcNAc(b1-3)Gal(b1-4)GlcNAc(b1-2)[Gal(b1-4)GlcNAc(b1-3)Gal(b1-4)GlcNAc(b1-3)Gal(b1-4)GlcNAc(b1-6)]Man(a1-6)[Gal(b1-4)GlcNAc(b1-3)Gal(b1-4)GlcNAc(b1-3)Gal(b1-4)GlcNAc(b1-2)Man(a1-3)]Man(b1-4)GlcNAc(b1-4)[Fuc(a1-6)]GlcNAc
# In short: as §1
# [22] = biological target: Gal(b1-4)GlcNAc(b1-3)Gal(b1-4)GlcNAc(b1-3)Gal(b1-4)GlcNAc(b1-3)Gal(b1-4)GlcNAc(b1-2)[Gal(b1-4)GlcNAc(b1-3)Gal(b1-4)GlcNAc(b1-3)Gal(b1-4)GlcNAc(b1-3)Gal(b1-4)GlcNAc(b1-6)]Man(a1-6)[Gal(b1-4)GlcNAc(b1-3)Gal(b1-4)GlcNAc(b1-3)Gal(b1-4)GlcNAc(b1-3)Gal(b1-4)GlcNAc(b1-2)Man(a1-3)]Man(b1-4)GlcNAc(b1-4)[Fuc(a1-6)]GlcNAc
# In short: as §1
# [23] = biological target: Gal(b1-4)GlcNAc(b1-3)Gal(b1-4)GlcNAc(b1-3)Gal(b1-4)GlcNAc(b1-3)Gal(b1-4)GlcNAc(b1-3)Gal(b1-4)GlcNAc(b1-2)[Gal(b1-4)GlcNAc(b1-3)Gal(b1-4)GlcNAc(b1-3)Gal(b1-4)GlcNAc(b1-3)Gal(b1-4)GlcNAc(b1-3)Gal(b1-4)GlcNAc(b1-6)]Man(a1-6)[Gal(b1-4)GlcNAc(b1-3)Gal(b1-4)GlcNAc(b1-3)Gal(b1-4)GlcNAc(b1-3)Gal(b1-4)GlcNAc(b1-3)Gal(b1-4)GlcNAc(b1-2)Man(a1-3)]Man(b1-4)GlcNAc(b1-4)[Fuc(a1-6)]GlcNAc
# In short: as §1
binder,measurement,setting,value
B1,glycan array binding signal (z-score),Fuc(a1-2)Gal(b1-3)GalNAc,-0.318
same,glycan array binding signal (z-score),Fuc(a1-2)Gal(b1-3)GlcNAc,-0.622
same,glycan array binding signal (z-score),[1],6
same,glycan array binding signal (z-score),[2],-0.573
same,glycan array binding signal (z-score),Fuc(a1-2)Gal(b1-4)Glc,-0.272
same,glycan array binding signal (z-score),[3],-0.085
same,glycan array binding signal (z-score),[4],-0.281
same,glycan array binding signal (z-score),[5],-0.278
same,glycan array binding signal (z-score),[6],0.128
same,glycan array binding signal (z-score),[7],0.497
same,glycan array binding signal (z-score),[8],-0.387
same,glycan array binding signal (z-score),[9],-0.723
same,glycan array binding signal (z-score),[10],0.153
same,glycan array binding signal (z-score),[11],0.115
same,glycan array binding signal (z-score),[12],-0.161
same,glycan array binding signal (z-score),[13],3.75
same,glycan array binding signal (z-score),Gal(a1-4)Gal(b1-4)Glc,-0.307
same,glycan array binding signal (z-score),[14],-0.329
same,glycan array binding signal (z-score),[15],0.293
same,glycan array binding signal (z-score),[16],-0.459
same,glycan array binding signal (z-score),[17],3.94
same,glycan array binding signal (z-score),[18],0.465
same,glycan array binding signal (z-score),[19],5.99
same,glycan array binding signal (z-score),[20],4.45
same,glycan array binding signal (z-score),[21],4.11
same,glycan array binding signal (z-score),[22],4.64
same,glycan array binding signal (z-score),[23],3.94
